In all, about 5,500 compounds went through this assay and about 2,000 (36%) were called active. Roughly 18% stayed inconclusive and do not appear here. Cut-off read from the data, not from the text of the source: active = normalized growth mostly below about 0.91 (no sharp cut-off); inconclusive = no clear call, values can overlap the other calls; inactive = mostly above about 0.92. Some of the results follow.
Experiment: chemical genetic growth profiling, strain panel (AID 1159580);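 note: tested at 20 µM; growth read once vehicle control cultures reached saturation at 30 °C; 1 = growth at the plate median or of vehicle wells; lower values mean less growth of the strain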
Settings: growth OD

Measured: normalized growth

COc1cc(OC)c2c(c1)O[C@H](c1cc(OC)c(OC)c(OC)c1)[C@H](OC(=O)c1cc(OC)c(OC)c(OC)c1)C2
inactive: S. cerevisiae deletion strains, locus YAL013W, strain DEP1, hits give low values 1.01 | S. cerevisiae deletion strains, locus YBR021W, strain FUR4, hits give low values 0.998 | S. cerevisiae deletion strains, locus YBR229C, strain ROT2, hits give low values 1.02 | S. cerevisiae deletion strains, locus YCL029C, strain bik1, hits give low values 1.01 | S. cerevisiae deletion strains, locus YDL035C, strain GPR1, hits give low values 0.994 | S. cerevisiae deletion strains, locus YDL074C, strain BRE1, hits give low values 0.996 | S. cerevisiae deletion strains, locus YDL101C, strain DUN1, hits give low values 1 | S. cerevisiae deletion strains, locus YDL134C, strain PPH21, hits give low values 1 | S. cerevisiae deletion strains, locus YDL185W, strain tfp1, hits give low values 1.01 | S. cerevisiae deletion strains, locus YDL192W, strain arf1, hits give low values 1 | S. cerevisiae deletion strains, locus YDR101C, strain arx1, hits give low values 0.999 | S. cerevisiae deletion strains, locus YDR150W, strain NUM1, hits give low values 1.01 | S. cerevisiae deletion strains, locus YDR162C, strain NBP2, hits give low values 1 | S. cerevisiae deletion strains, locus YDR318W, strain mcm21, hits give low values 0.997 | S. cerevisiae deletion strains, locus YDR388W, hits give low values 1 | S. cerevisiae deletion strains, locus YDR502C, strain sam2, hits give low values 0.991 | S. cerevisiae deletion strains, locus YEL061C, strain CIN8, hits give low values 1.01 | S. cerevisiae deletion strains, locus YER110C, hits give low values 1 | S. cerevisiae deletion strains, locus YER155C, strain BEM2, hits give low values 1 | S. cerevisiae deletion strains, locus YER167W, strain BCK2, hits give low values 1.02 | S. cerevisiae deletion strains, locus YGL078C, strain dbp3, hits give low values 1 | S. cerevisiae deletion strains, locus YGL086W, strain mad1, hits give low values 0.991 | S. cerevisiae deletion strains, locus YGL248W, strain PDE1, hits give low values 1.01 | S. cerevisiae deletion strains, locus YGR078C, strain PAC10, hits give low values 1.02 | S. cerevisiae deletion strains, locus YGR135W, strain pre9, hits give low values 0.994 | S. cerevisiae deletion strains, locus YGR229C, strain SMI1, hits give low values 0.993 | S. cerevisiae deletion strains, locus YGR252W, strain gcn5, hits give low values 0.933 | S. cerevisiae deletion strains, locus YHR030C, strain SLT2, hits give low values 1.01 | S. cerevisiae deletion strains, locus YHR079C, strain IRE1 (second series), hits give low values 1 | S. cerevisiae deletion strains, locus YHR094C, strain hxt1, hits give low values 0.996 | S. cerevisiae deletion strains, locus YHR129C, strain ARP1, hits give low values 1.01 | S. cerevisiae deletion strains, locus YHR200W, strain rpn10, hits give low values 0.999 | S. cerevisiae deletion strains, locus YIL066C, strain RNR3, hits give low values 0.997 | S. cerevisiae deletion strains, locus YIL073C, strain SPO22, hits give low values 0.995 | S. cerevisiae deletion strains, locus YIL125W, strain kgd1, hits give low values 1 | S. cerevisiae deletion strains, locus YIR030C, strain dcg1, hits give low values 1.01 | S. cerevisiae deletion strains, locus YJL095W, strain BCK1, hits give low values 1.01 | S. cerevisiae deletion strains, locus YJL134W, strain LCB3, hits give low values 1.01 | S. cerevisiae deletion strains, locus YJL168C, strain set2, hits give low values 1 | S. cerevisiae deletion strains, locus YJL187C, strain SWE1 (second series), hits give low values 1 | S. cerevisiae deletion strains, locus YJR043C, strain POL32, hits give low values 0.992 | S. cerevisiae deletion strains, locus YJR075W, strain HOC1, hits give low values 1 | S. cerevisiae deletion strains, locus YKL009W, strain mrt4, hits give low values 0.983 | S. cerevisiae deletion strains, locus YKL068W, hits give low values 1.01 | S. cerevisiae deletion strains, locus YKL085W, strain MDH1 (second series), hits give low values 0.993 | S. cerevisiae deletion strains, locus YKL085W, strain MDH1, hits give low values 0.993 | S. cerevisiae deletion strains, locus YKL190W, strain CNB1, hits give low values 0.998 | S. cerevisiae deletion strains, locus YKR001C, strain vps1, hits give low values 0.99 | S. cerevisiae deletion strains, locus YLR039C, strain RIC1, hits give low values 1.01 | S. cerevisiae deletion strains, locus YLR058C, strain SHM2, hits give low values 1.01 | S. cerevisiae deletion strains, locus YLR102C, strain apc9, hits give low values 1 | S. cerevisiae deletion strains, locus YLR262C, strain YPT6, hits give low values 1.02 | S. cerevisiae deletion strains, locus YLR268W, strain sec22, hits give low values 1.01 | S. cerevisiae deletion strains, locus YLR330W, strain CHS5, hits give low values 1.01 | S. cerevisiae deletion strains, locus YLR342W, strain FKS1 (second series), hits give low values 1 | S. cerevisiae deletion strains, locus YLR371W, strain rom2, hits give low values 1.01 | S. cerevisiae deletion strains, locus YLR418C, strain cdc73, hits give low values 0.973 | S. cerevisiae deletion strains, locus YML016C, strain PPZ1, hits give low values 1 | S. cerevisiae deletion strains, locus YML032C, strain rad52, hits give low values 0.992 | S. cerevisiae deletion strains, locus YML124C, strain tub3, hits give low values 1 | S. cerevisiae deletion strains, locus YMR078C, strain ctf18, hits give low values 1 | S. cerevisiae deletion strains, locus YMR223W, strain ubp8, hits give low values 0.994 | S. cerevisiae deletion strains, locus YMR263W, strain SAP30, hits give low values 1 | S. cerevisiae deletion strains, locus YMR307W, strain GAS1, hits give low values 0.951 | S. cerevisiae deletion strains, locus YNL067W, strain RPL9B, hits give low values 1.01 | S. cerevisiae deletion strains, locus YNL128W, strain TEP1, hits give low values 1.02 | S. cerevisiae deletion strains, locus YNL153C, strain GIM3, hits give low values 1.01 | S. cerevisiae deletion strains, locus YNL233W, strain BNI4, hits give low values 1 | S. cerevisiae deletion strains, locus YNL250W, strain rad50, hits give low values 1 | S. cerevisiae deletion strains, locus YNL271C, strain bni1, hits give low values 1.01 | S. cerevisiae deletion strains, locus YNL298W, strain CLA4, hits give low values 1.01 | S. cerevisiae deletion strains, locus YNL307C, strain MCK1, hits give low values 1 | S. cerevisiae deletion strains, locus YNL322C, strain KRE1, hits give low values 1 | S. cerevisiae deletion strains, locus YNR052C, strain pop2, hits give low values 1.01 | S. cerevisiae deletion strains, locus YOL006C, strain TOP1, hits give low values 0.983 | S. cerevisiae deletion strains, locus YOL012C, strain htz1 0.884 | S. cerevisiae deletion strains, locus YOL147C, strain pex11, hits give low values 0.996 | S. cerevisiae deletion strains, locus YOR061W, strain CKA2, hits give low values 1 | S. cerevisiae deletion strains, locus YOR069W, strain VPS5, hits give low values 0.999 | S. cerevisiae deletion strains, locus YOR136W, strain idh2, hits give low values 0.997 | S. cerevisiae deletion strains, locus YOR144C, strain elg1, hits give low values 1 | S. cerevisiae deletion strains, locus YOR184W, strain ser1, hits give low values 0.987 | S. cerevisiae deletion strains, locus YOR316C, strain cot1, hits give low values 1 | S. cerevisiae deletion strains, locus YPL055C, strain LGE1, hits give low values 0.989 | S. cerevisiae deletion strains, locus YPL241C, strain CIN2, hits give low values 0.986 | S. cerevisiae deletion strains, locus YPR119W, strain clb2, hits give low values 0.995 | S. cerevisiae deletion strains, locus YPR141C, strain kar3, hits give low values 1 | S. cerevisiae deletion strains, locus YPR163C, strain tif3, hits give low values 0.997 | S. cerevisiae deletion strains, locus YPR167C, strain met16, hits give low values 1.01 | S. cerevisiae deletion strains, strain wtn01, hits give low values 0.992 | S. cerevisiae strains, strain wild type, hits give low values 1.01
